Activity calls are given as the source filed them. Unless noted, no rule for the calls is given here.

Test [1] in a line: HepG2 liver cancer cell viability effects, profiling panel, resazurin fluorescence, 24 h, PK04 Diversity Set (AID 1172). To be noted: higher = more signal. On the technique in general: Alamar Blue is a resazurin reagent that responds to reducing activity.
A short description of test [2]: basal S. cerevisiae growth modulation, no modifier, primary screen, OD600, strain BY4716, 24 h, basal condition (AID 1173). To be noted: OD600, 24 h, higher = more signal, called active from +8 up or from −8 down.
A short description of test [3]: MM1S myeloma cell viability, profiling panel, resazurin fluorescence, basal, 24 h, PK04 Diversity Set (AID 1174).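 Also: MM1S multiple myeloma cell line.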 To be noted: higher = more signal, called active from +8 up or from −8 down.
The target of test [4] is Dihydroorotate dehydrogenase (quinone), mitochondrial (Plasmodium falciparum (isolate 3D7)) (UniProt Q08210). The experiment in a line: PfDHODH enzyme inhibitors, primary screen, biochemical, C-terminal His tag, absorbance 600 nm (AID 1175).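 Also: recombinant parasite enzyme with a five histidine tag at its C terminus.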 To be noted: DCIP absorbance 600 nm, higher = more signal, called active from +8 up or from −8 down.
Chain of Dihydroorotate dehydrogenase (quinone), mitochondrial (Plasmodium falciparum (isolate 3D7)) (Q08210 whole entry, looked up): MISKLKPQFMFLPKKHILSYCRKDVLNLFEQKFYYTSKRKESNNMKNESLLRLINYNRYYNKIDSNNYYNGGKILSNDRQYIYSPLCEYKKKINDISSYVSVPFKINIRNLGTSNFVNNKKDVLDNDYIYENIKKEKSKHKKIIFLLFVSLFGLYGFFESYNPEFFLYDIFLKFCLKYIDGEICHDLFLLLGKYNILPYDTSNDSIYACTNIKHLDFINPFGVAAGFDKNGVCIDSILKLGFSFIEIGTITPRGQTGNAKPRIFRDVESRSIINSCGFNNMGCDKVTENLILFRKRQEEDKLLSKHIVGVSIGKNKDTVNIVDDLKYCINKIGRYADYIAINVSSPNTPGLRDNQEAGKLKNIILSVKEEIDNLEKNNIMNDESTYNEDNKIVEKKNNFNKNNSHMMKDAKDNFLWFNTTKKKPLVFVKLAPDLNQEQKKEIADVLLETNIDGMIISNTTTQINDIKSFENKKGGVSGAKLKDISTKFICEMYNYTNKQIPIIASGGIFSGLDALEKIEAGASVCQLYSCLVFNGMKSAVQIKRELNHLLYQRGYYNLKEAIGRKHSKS
Test [5] is described as follows: P. aeruginosa biofilm formation inhibitors, primary screen, strain PAO1, LB-PBS medium, absorbance 600 nm (AID 1176). To be noted: P. aeruginosa PAO1 growth/biofilm, A600, 12 h; higher = more signal.
Test [6] is described as follows: S. cerevisiae RM11-1a growth modifiers, primary screen, strain RM11-1a, OD600, basal, 24 h (AID 1177).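 Also: cultures grown under basal conditions with no added stressor.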 To be noted: OD600, 24 h, higher = more signal, called active from +8 up or from −8 down.
A short description of test [7]: E. coli acrAB mutant growth effects, primary screen, E. coli filamentation inducers, strain DRC39, OD650, 24 h (AID 1178).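 Also: growth measured as culture turbidity by optical density at 650 nm.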 To be noted: higher = more signal, called active from +8 up or from −8 down.
Test [8] is described as follows: E. coli acrAB mutant growth effects, primary screen, E. coli filamentation inducers, strain DRC39, OD650, 48 h (AID 1179).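 Also: screen aims at cell division blockers that make cells filament.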 To be noted: E. coli DRC39 delta-acrAB growth, higher = more signal, called active from +8 up or from −8 down.
Test [9] can be described thus: RPMI8226 myeloma cell viability, profiling panel, resazurin fluorescence, basal, 24 h, PK04 Diversity Set (AID 1180).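 Also: RPMI8826 multiple myeloma cell line at 5000 cells per well.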 To be noted: higher = more signal.
The target in test [10] is E3 ubiquitin-protein ligase XIAP (Homo sapiens) (UniProt P98170). The experiment in a line: XIAP binders, primary screen, biophysical, small-molecule microarray, fluorescence 635 nm (AID 1181).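 Also: score merges 667 nm emission and signal to noise over triplicate slides.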 To be noted: small-molecule microarray binding, higher = more signal.
Chain of E3 ubiquitin-protein ligase XIAP (Homo sapiens) (P98170 whole entry, looked up): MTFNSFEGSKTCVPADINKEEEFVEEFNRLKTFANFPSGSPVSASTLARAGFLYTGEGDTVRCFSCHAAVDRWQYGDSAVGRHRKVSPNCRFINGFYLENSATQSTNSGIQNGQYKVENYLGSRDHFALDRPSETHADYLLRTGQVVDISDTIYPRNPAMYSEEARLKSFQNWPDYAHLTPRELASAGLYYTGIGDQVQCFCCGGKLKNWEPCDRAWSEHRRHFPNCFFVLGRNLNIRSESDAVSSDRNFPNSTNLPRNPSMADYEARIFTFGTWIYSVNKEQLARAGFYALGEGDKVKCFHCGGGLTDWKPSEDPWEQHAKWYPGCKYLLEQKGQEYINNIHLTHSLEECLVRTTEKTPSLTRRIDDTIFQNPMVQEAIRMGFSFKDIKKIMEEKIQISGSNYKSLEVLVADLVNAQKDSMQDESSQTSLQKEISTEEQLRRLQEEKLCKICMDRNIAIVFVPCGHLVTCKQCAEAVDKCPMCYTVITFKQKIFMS
Test [11] has as its system XIP peptide (Xip251-270) binding. The experiment in a line: small-molecule binders of XIP peptide, primary screen, biochemical, small-molecule microarray, fluorescence 635/667 nm, 0.1 µg/mL protein (AID 1182). To be noted: fluorescent protein binding, 635 nm, higher = more signal, called active from +8 up or from −8 down.
The test system of a further test is XIP peptide (Xip251-270). The experiment in a line: small-molecule binders of XIP peptide, primary screen, biochemical, small-molecule microarray, fluorescence 635/667 nm, 0.5 µg/mL protein (AID 1183). To be noted: small-molecule microarray binding, fluorescence 635 nm; higher = more signal.
Test [12] in a line: Plasmodium falciparum growth inhibition, primary screen, strain 3D7, DAPI fluorescence, 100 nL (AID 1184).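 Also: parasites grown inside human red blood cells in medium with human serum.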 To be noted: P. falciparum 3D7 growth, 3 d, higher = more signal.
Test [13] has as its target Homeobox protein Hox-A13 (Mus musculus) (UniProt Q62424). The experiment in a line: inhibitors of HoxA13-DNA binding, primary screen, biochemical, fluorescence polarization, labeled oligonucleotide (AID 1185). To be noted: 15 min, higher = more signal, called active from +8 up or from −8 down. On the technique in general: Polarisation of emitted light reports the rotation of a fluorescent probe.

The nature of test [14]: inhibitors of hydroxyurea-induced Chk1 phosphorylation, primary screen, imaging, HeLa, phospho-Chk1 antibody, percent positive cells (AID 1186). To be noted: hydroxyurea-induced phospho-Chk1 immunofluorescence imaging, higher = more signal.
A short description of test [15]: inhibitors of hydroxyurea-induced Chk1 phosphorylation, primary screen, imaging, HeLa, phospho-Chk1 nuclear intensity (AID 1187). To be noted: hydroxyurea-induced phospho-Chk1 immunofluorescence imaging, higher = more signal.

Chain of Homeobox protein Hox-A13 (Mus musculus) (Q62424 whole entry, looked up): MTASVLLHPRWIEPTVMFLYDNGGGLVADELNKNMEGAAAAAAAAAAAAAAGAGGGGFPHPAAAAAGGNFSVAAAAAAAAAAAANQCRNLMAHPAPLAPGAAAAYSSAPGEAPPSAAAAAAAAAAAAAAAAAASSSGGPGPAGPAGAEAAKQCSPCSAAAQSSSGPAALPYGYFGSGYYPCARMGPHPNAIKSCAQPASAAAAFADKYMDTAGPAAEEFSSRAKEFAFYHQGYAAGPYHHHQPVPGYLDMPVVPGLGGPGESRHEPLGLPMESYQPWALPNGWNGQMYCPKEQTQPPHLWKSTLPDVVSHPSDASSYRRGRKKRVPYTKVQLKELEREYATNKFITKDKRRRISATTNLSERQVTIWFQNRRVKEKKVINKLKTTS

With `COC(=O)[C@@]1(Cc2ccccc2)[C@H]2c3cc(C(=O)N(C)C)n(CCO)c3C[C@H]2CN1C(=O)c1ccccc1`, the z-score was -0.546 in test [1]; 1.24 (inactive) in test [2]; -1.28 (inactive) in test [3]; 0.274 (inactive) in test [5]; 0.329 (inactive) in [6]; -0.751 (inactive) in [7]. Moreover, the z-score in test [8] is -0.217 (inactive); in test [9], -1.11; in test [12], 1.1; in [13], -3.87 (inactive); in test [14] it was 0.736 (inactive); in test [15], 0.491 (inactive). The composite z-score is 0.0058 (inactive) in test [4], -0.0152 in [10], 1.42 (inactive) in test [11] and 0.182 in the test with XIP peptide (Xip251-270).

Turning to `O=C1C=C(c2ccccc2)C(=O)C2=C1CC([C@H]1Oc3ccccc3S(=O)(=O)N3CCC[C@@H]13)=CC2`, the z-score was 0.203 in [1]; -3.37 (inactive) in test [2]; -7.16 (inactive) in [3]; -0.0461 (inactive) in test [5]; -0.926 (inactive) in [6]; 0.0769 (inactive) in [7]. Further, the z-score is -0.807 (inactive) in test [8]; -4.88 in [9]; -3.16 in [12]; -3.85 (inactive) in [13]; 0.079 (inactive) in test [14]; 0.334 (inactive) in test [15]. In addition, the composite z-score in test [4] was -1.54 (inactive); in test [10] it was -0.127; in test [11], -0.0015 (inactive); in the test on XIP peptide (Xip251-270), -0.0733.

Regarding `C=CCC(OC(C)=O)[C@@H]1[C@@H](N(Cc2ccc(-c3cccc(C(F)(F)F)c3)o2)C(=O)c2ccc(-c3ccccc3)cc2)c2cc(OCCCO)ccc2N1C(=O)c1ccc2ccccc2c1` (stereo partly specified), the z-score was 0.393 in test [1]; 0.488 (inactive) in test [2]; 0.314 (inactive) in test [3]; -0.452 (inactive) in test [5]; 1.27 (inactive) in [6]; 0.391 (inactive) in test [7]. Moreover, the z-score was 0.412 (inactive) in test [8]; 0.881 in [9]; -1.26 in test [12]; -1.43 (inactive) in test [13]; 0.366 (inactive) in test [14]; 0.766 (inactive) in [15]. Moreover, the composite z-score in test [4] is -0.0636 (inactive); in [10], -0.0889; in [11], 0.405 (inactive); in the test with XIP peptide (Xip251-270), -0.378.

With `COC(=O)[C@@]1(Cc2ccc(OC)cc2)[C@H]2c3cc(C(=O)N4CCCC4)n(Cc4c(CO)[nH]cc(C)c4=O)c3C[C@H]2CN1C(=O)c1ccccc1`, the z-score in test [1] is 0.229; in [2] it was 0.684 (inactive); in test [3] it was 0.421 (inactive); in test [5] it was 0.548 (inactive); in test [6] it was 0.124 (inactive); in test [7], 0.153 (inactive). The z-score was 1.17 (inactive) in [8]; 0.572 in test [9]; -1.56 in test [12]; -5.39 (inactive) in test [13]; -0.166 (inactive) in [14]; 0.0081 (inactive) in test [15]. In addition, the composite z-score is -1.21 (inactive) in [4], 0.477 in test [10], 1.1 (inactive) in test [11] and 0.523 in the test on XIP peptide (Xip251-270).

For the compound `C=C(COC)C(=O)CC[C@@H](OC(=O)c1ccccc1-c1ccccc1C(=O)O)c1ccc(OCCO)cc1`, the z-score is -0.425 in test [1]; -0.528 (inactive) in test [2]; -0.105 (inactive) in test [3]; 0.449 (inactive) in test [5]; -0.426 (inactive) in test [6]; -0.699 (inactive) in [7]. Also, the z-score was -0.708 (inactive) in test [8]; -0.492 in [9]; -0.61 in test [12]; -5.88 (inactive) in test [13]; -0.0419 (inactive) in test [14]; 0.0533 (inactive) in test [15]. Besides, the composite z-score was -1.09 (inactive) in test [4], 0.165 in test [10], 0.264 (inactive) in test [11] and 0.666 with XIP peptide (Xip251-270).

Turning to `CC(C)=CCCC(C)=CC(O)C1C=CC2C(=O)NC(=O)C2N1Nc1ccccn1` (stereo unspecified), the z-score was -1.33 in test [1]; 0.386 (inactive) in [2]; -0.58 (inactive) in [3]; 1.55 (inactive) in test [5]; -0.881 (inactive) in [6]; -0.222 (inactive) in test [7]. The z-score was 0.528 (inactive) in [8]; -0.754 in test [9]; 0.563 in test [12]; -4.67 (inactive) in [13]; 0.282 (inactive) in test [14]; -0.0205 (inactive) in test [15]. In addition, the composite z-score in [4] is 0.242 (inactive); in test [10], 0.0602; in test [11], 0.113 (inactive); in the test with XIP peptide (Xip251-270), 0.628.

These data come from PubChem BioAssay.
